Screening data: PubChem, The Scripps Research Institute Molecular Screening Center
GPR151 activ – activates the human receptor GPR151; PathHunter beta-arrestin GPR151 cells, luminescence; activation, % at 11.2 µM; actives 1% (n = 650,000); AID 1508602; in the data active = activation above about 4.9%
Target sequence (Q8TDV0 whole entry, looked up): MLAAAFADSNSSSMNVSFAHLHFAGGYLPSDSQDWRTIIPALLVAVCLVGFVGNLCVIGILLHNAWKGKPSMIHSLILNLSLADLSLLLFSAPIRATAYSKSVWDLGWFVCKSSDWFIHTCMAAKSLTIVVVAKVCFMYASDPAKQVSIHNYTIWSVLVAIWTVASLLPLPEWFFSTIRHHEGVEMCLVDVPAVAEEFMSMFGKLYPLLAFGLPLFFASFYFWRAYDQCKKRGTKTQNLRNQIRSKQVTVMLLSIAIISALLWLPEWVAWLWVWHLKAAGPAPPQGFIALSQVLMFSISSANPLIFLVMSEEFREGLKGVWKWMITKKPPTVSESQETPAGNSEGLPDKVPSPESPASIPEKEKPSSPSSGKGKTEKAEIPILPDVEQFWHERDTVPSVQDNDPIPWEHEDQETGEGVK
MITF primary – blocks human microphthalmia-associated transcription factor. actives 0.91% (n = 650,000). O75030. AlphaScreen MITF homodimerization, bead proximity signal. inhibition, % at 2.6 µM; in the data active = inhibition above about 50%
FBW7 activator – activators of human E3 ligase FBW7; actives 0.13% (n = 650,000); normalized activity (activation), % at 26.1 µM; Q969H0; AID 1259310; AlphaScreen FBW7–phospho-cyclin E peptide binding, activator screen; in the data active = normalized activity above about 1.9%;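 note: purified mutant Fbw7 with reduced substrate affinity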
TEAD-YAP block – TEAD-YAP interaction inhibition; HEK-TIYL cells, TEAD-Gal4/YAP UAS-luciferase luminescence; inhibition, % at 9.12 µM; actives 1.4% (n = 640,000); in the data active = inhibition above about 32%
Each line names hits and unclear results; the compound was inactive in the other large screens; ! = not confirmed by another sample. Compounds with a hit are over-represented: about 3.5% of the library has one in this group of screens.

COc1ccc2c(c1)O/C(=C\c1ccc(OS(C)(=O)=O)c(OC)c1)C2=O	none
COc1ccc2nc(N3CCN(Cc4ccccn4)CC3)c(C#N)cc2c1	none
COc1c2occc2cc2ccc(=O)oc12	FBW7 activator 2.0!
C=CCNc1nc2c(c(=O)n(C)c(=O)n2C)n1CCCCCC	TEAD-YAP block 47
COc1cc(-c2ncnn2-c2sc3c(c2C#N)CCCCC3)ccc1O	TEAD-YAP block 79
O=S(=O)(NCc1cccnc1)c1ccc(Cl)cc1	none
O=C(Nc1ccc(O)cc1)c1ccccc1Cl	TEAD-YAP block 51.9
COc1ccccc1-c1ccc(NCCc2ccccn2)nc1	none
Oc1ccc(/C=N/Nc2ccc(Cl)nn2)c(O)c1O	MITF primary 103
CN1CC[C@@H](Oc2cc(C(=O)Nc3ccc4[nH]ncc4c3)ccn2)C1	TEAD-YAP block 52
CCCNc1ccc2ncc(-c3cccc(C(C)=O)c3)n2n1	TEAD-YAP block 34
Cc1c(Cl)c([N+](=O)[O-])nn1Cc1ccc(C(=O)O)o1	none
O=C(O)c1ccc([C@@H]2Nc3ccc(F)cc3[C@@H]3C=CC[C@@H]32)cc1	MITF primary 66
CCOc1ccc(C(CC(=O)O)NC(=O)c2ccc([N+](=O)[O-])cc2)cc1OC (centres undefined)	none
O[C@@H]1[C@@H](O)C=C2CCN3Cc4cc5c(cc4[C@H]1C23)OCO5 (some centres undefined)	TEAD-YAP block 82
O=C(Nc1ccc(-c2ccccc2)cc1)c1ccc(C(=O)Nc2ccc(-c3ccccc3)cc2)cc1	none
O=C(Nc1nc2c(cc3c4c(cccc42)CC3)s1)c1cccc(N2C(=O)CCC2=O)c1	none
CC1CCCCN1c1nc(-c2ccc([N+](=O)[O-])cc2)nc2ccccc12 (centres undefined)	none
O=C(c1ccccc1)c1cccn1CC(=O)N1CCCC1	none
COc1cccc2c1CC(c1nc3ccc(-c4ccnc(N)n4)cc3[nH]1)CO2 (centres undefined)	TEAD-YAP block 50
CN(Cc1c(F)cccc1Cl)C(=O)CSc1nnc(N)s1	none
COCc1nc2cccnc2n1C1CCN(C(C)Cc2ccccc2OC)CC1 (centres undefined)	none
O=C(CSc1nc2ccccc2n1-c1ccccc1)Nc1nccs1	none
CCN1c2ncccc2C(=O)NC12CCN(C(C)=O)CC2	none
Cc1ccc(N2CC(=O)Nc3ccccc3S2(=O)=O)cc1C	TEAD-YAP block 52.1
CCOC(=O)c1cnc(Nc2nc3ccccc3o2)nc1C	TEAD-YAP block 44
Cc1ccc(/C=C2\SC(=S)N(CCCC(=O)Nc3cccnc3)C2=O)cc1	TEAD-YAP block 33.6
Cc1noc(C)c1C(=O)Nc1ccc(S(=O)(=O)N2CCN(C)CC2)cc1	none
CCN(CC)C(=O)C1CCCN(c2nc(Nc3cc(OC)c(OC)c(OC)c3)c3ncn(C(C)C)c3n2)C1 (centres undefined)	TEAD-YAP block 34
O=[N+]([O-])c1cccc(NC(c2ccco2)c2ccc3cccnc3c2O)c1 (centres undefined)	MITF primary 82, TEAD-YAP block 75
Cc1ccc(-c2nnc3n2N=C(c2ccc(O)c(O)c2)CS3)cc1	TEAD-YAP block 59
Cc1cc(NC(=O)CCCC(=O)O)ccc1NC(=O)c1cccs1	none
COC(=O)Cc1nc(NCc2ccccc2OC)c2c(C)c(C)sc2n1	none
CCOC(=O)c1cnn(-c2nc3ccccc3[nH]2)c1N	TEAD-YAP block 42
Oc1cccc(-c2cnc3c(Nc4ccc5[nH]ccc5c4)nccn23)c1	TEAD-YAP block 97.0
COc1ccc2c(c1)nc(SCc1ccccc1)n2C	FBW7 activator 2.0
COc1ccc(NC(=O)Nc2ccc(CN3CCN(C)CC3)cc2)cc1	none
COc1ccc(CCn2c(=O)[nH]c3c(C(N)=O)nc(C4CCCCC4)nc32)cc1	none
CS(=O)(=O)Nc1cccc(-c2cnc3ccc(NCCCO)nn23)c1	TEAD-YAP block 58
COc1ccc(/C=C2\NC(=S)NC2=O)cc1C	none
